The campaign covered roughly 5,500 compounds. About 2,000 (36%) were called active. Roughly 18% stayed inconclusive and do not appear here. Rule as the data show it: active = normalized growth mostly below about 0.91 (no sharp cut-off); inconclusive = no clear call, values can overlap the other calls; inactive = mostly above about 0.92. The list shows a part of the results.
Assay: chemical genetic growth profiling, strain panel (AID 1159580);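 also: tested at 20 µM; growth read once vehicle control cultures reached saturation at 30 °C; 1 = growth at the plate median or of vehicle wells; lower values mean less growth of the strain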
Conditions: growth OD
[1] = S. cerevisiae deletion strains, locus YAL013W, strain DEP1, hits give low values
[2] = S. cerevisiae deletion strains, locus YBR229C, strain ROT2, hits give low values
[3] = S. cerevisiae deletion strains, locus YDL101C, strain DUN1, hits give low values
[4] = S. cerevisiae deletion strains, locus YDR150W, strain NUM1, hits give low values
[5] = S. cerevisiae deletion strains, locus YEL061C, strain CIN8, hits give low values
[6] = S. cerevisiae deletion strains, locus YGR078C, strain PAC10, hits give low values
[7] = S. cerevisiae deletion strains, locus YHR030C, strain SLT2, hits give low values
[8] = S. cerevisiae deletion strains, locus YJR043C, strain POL32, hits give low values
[9] = S. cerevisiae deletion strains, locus YJR075W, strain HOC1, hits give low values
[10] = S. cerevisiae deletion strains, locus YLR039C, strain RIC1, hits give low values
[11] = S. cerevisiae deletion strains, locus YLR262C, strain YPT6, hits give low values
[12] = S. cerevisiae deletion strains, locus YMR263W, strain SAP30, hits give low values
[13] = S. cerevisiae deletion strains, locus YNL128W, strain TEP1, hits give low values
[14] = S. cerevisiae deletion strains, locus YNL153C, strain GIM3, hits give low values
[15] = S. cerevisiae deletion strains, locus YNL322C, strain KRE1, hits give low values
[16] = S. cerevisiae deletion strains, locus YPL055C, strain LGE1, hits give low values
[17] = S. cerevisiae deletion strains, locus YPL241C, strain CIN2, hits give low values

Measured: normalized growth

CC1(C)C(C=C(Cl)Cl)C1C(=O)OC(C#N)c1cccc(Oc2ccccc2)c1 (stereo unspecified)
inactive: [1] 0.996 | S. cerevisiae deletion strains, locus YBR021W, strain FUR4, hits give low values 0.962 | [2] 0.986 | S. cerevisiae deletion strains, locus YCL029C, strain bik1, hits give low values 1.01 | S. cerevisiae deletion strains, locus YDL035C, strain GPR1, hits give low values 0.998 | S. cerevisiae deletion strains, locus YDL074C, strain BRE1, hits give low values 1.01 | [3] 0.993 | S. cerevisiae deletion strains, locus YDL134C, strain PPH21, hits give low values 0.995 | S. cerevisiae deletion strains, locus YDL185W, strain tfp1, hits give low values 0.996 | S. cerevisiae deletion strains, locus YDL192W, strain arf1, hits give low values 1 | S. cerevisiae deletion strains, locus YDR101C, strain arx1, hits give low values 0.996 | [4] 1 | S. cerevisiae deletion strains, locus YDR162C, strain NBP2, hits give low values 1.02 | S. cerevisiae deletion strains, locus YDR318W, strain mcm21, hits give low values 0.983 | S. cerevisiae deletion strains, locus YDR388W, hits give low values 1 | S. cerevisiae deletion strains, locus YDR502C, strain sam2, hits give low values 0.998 | [5] 0.999 | S. cerevisiae deletion strains, locus YER110C, hits give low values 0.99 | S. cerevisiae deletion strains, locus YER155C, strain BEM2, hits give low values 0.999 | S. cerevisiae deletion strains, locus YER167W, strain BCK2, hits give low values 0.987 | S. cerevisiae deletion strains, locus YGL078C, strain dbp3, hits give low values 1 | S. cerevisiae deletion strains, locus YGL086W, strain mad1, hits give low values 0.954 | S. cerevisiae deletion strains, locus YGL248W, strain PDE1, hits give low values 0.983 | [6] 1.01 | S. cerevisiae deletion strains, locus YGR135W, strain pre9, hits give low values 0.992 | S. cerevisiae deletion strains, locus YGR229C, strain SMI1, hits give low values 1 | S. cerevisiae deletion strains, locus YGR252W, strain gcn5, hits give low values 0.95 | [7] 0.99 | S. cerevisiae deletion strains, locus YHR079C, strain IRE1 (second series), hits give low values 1 | S. cerevisiae deletion strains, locus YHR094C, strain hxt1, hits give low values 0.998 | S. cerevisiae deletion strains, locus YHR129C, strain ARP1, hits give low values 0.997 | S. cerevisiae deletion strains, locus YHR200W, strain rpn10, hits give low values 0.992 | S. cerevisiae deletion strains, locus YIL066C, strain RNR3, hits give low values 0.98 | S. cerevisiae deletion strains, locus YIL073C, strain SPO22, hits give low values 0.99 | S. cerevisiae deletion strains, locus YIL125W, strain kgd1, hits give low values 1.01 | S. cerevisiae deletion strains, locus YIR030C, strain dcg1, hits give low values 0.998 | S. cerevisiae deletion strains, locus YJL095W, strain BCK1, hits give low values 1.01 | S. cerevisiae deletion strains, locus YJL134W, strain LCB3, hits give low values 0.984 | S. cerevisiae deletion strains, locus YJL168C, strain set2, hits give low values 1 | S. cerevisiae deletion strains, locus YJL187C, strain SWE1 (second series), hits give low values 1 | [8] 0.987 | [9] 0.998 | S. cerevisiae deletion strains, locus YKL009W, strain mrt4, hits give low values 0.96 | S. cerevisiae deletion strains, locus YKL068W, hits give low values 1 | S. cerevisiae deletion strains, locus YKL085W, strain MDH1 (second series), hits give low values 0.992 | S. cerevisiae deletion strains, locus YKL085W, strain MDH1, hits give low values 0.992 | S. cerevisiae deletion strains, locus YKL190W, strain CNB1, hits give low values 1 | S. cerevisiae deletion strains, locus YKR001C, strain vps1, hits give low values 0.976 | [10] 0.969 | S. cerevisiae deletion strains, locus YLR058C, strain SHM2, hits give low values 0.993 | S. cerevisiae deletion strains, locus YLR102C, strain apc9, hits give low values 1 | [11] 0.99 | S. cerevisiae deletion strains, locus YLR268W, strain sec22, hits give low values 1 | S. cerevisiae deletion strains, locus YLR330W, strain CHS5, hits give low values 0.995 | S. cerevisiae deletion strains, locus YLR342W, strain FKS1 (second series), hits give low values 0.951 | S. cerevisiae deletion strains, locus YLR371W, strain rom2, hits give low values 1 | S. cerevisiae deletion strains, locus YLR418C, strain cdc73, hits give low values 1.05 | S. cerevisiae deletion strains, locus YML016C, strain PPZ1, hits give low values 0.994 | S. cerevisiae deletion strains, locus YML032C, strain rad52, hits give low values 0.98 | S. cerevisiae deletion strains, locus YML124C, strain tub3, hits give low values 0.998 | S. cerevisiae deletion strains, locus YMR078C, strain ctf18, hits give low values 0.98 | S. cerevisiae deletion strains, locus YMR223W, strain ubp8, hits give low values 0.974 | [12] 1.01 | S. cerevisiae deletion strains, locus YMR307W, strain GAS1, hits give low values 0.94 | S. cerevisiae deletion strains, locus YNL067W, strain RPL9B, hits give low values 1.01 | [13] 1 | [14] 1.01 | S. cerevisiae deletion strains, locus YNL233W, strain BNI4, hits give low values 1.01 | S. cerevisiae deletion strains, locus YNL250W, strain rad50, hits give low values 0.993 | S. cerevisiae deletion strains, locus YNL271C, strain bni1, hits give low values 0.998 | S. cerevisiae deletion strains, locus YNL298W, strain CLA4, hits give low values 0.964 | S. cerevisiae deletion strains, locus YNL307C, strain MCK1, hits give low values 0.991 | [15] 0.994 | S. cerevisiae deletion strains, locus YNR052C, strain pop2, hits give low values 0.979 | S. cerevisiae deletion strains, locus YOL006C, strain TOP1, hits give low values 1.03 | S. cerevisiae deletion strains, locus YOL012C, strain htz1 1.96 | S. cerevisiae deletion strains, locus YOL147C, strain pex11, hits give low values 1.01 | S. cerevisiae deletion strains, locus YOR061W, strain CKA2, hits give low values 0.997 | S. cerevisiae deletion strains, locus YOR069W, strain VPS5, hits give low values 0.995 | S. cerevisiae deletion strains, locus YOR136W, strain idh2, hits give low values 1 | S. cerevisiae deletion strains, locus YOR144C, strain elg1, hits give low values 0.997 | S. cerevisiae deletion strains, locus YOR184W, strain ser1, hits give low values 0.983 | S. cerevisiae deletion strains, locus YOR316C, strain cot1, hits give low values 0.996 | [16] 1.03 | [17] 1 | S. cerevisiae deletion strains, locus YPR119W, strain clb2, hits give low values 1.01 | S. cerevisiae deletion strains, locus YPR141C, strain kar3, hits give low values 0.992 | S. cerevisiae deletion strains, locus YPR163C, strain tif3, hits give low values 1.01 | S. cerevisiae deletion strains, locus YPR167C, strain met16, hits give low values 0.99 | S. cerevisiae deletion strains, strain wtn01, hits give low values 0.991 | S. cerevisiae strains, strain wild type, hits give low values 1.01

N[C@@H](C(=O)O)c1ccccc1
inactive: [1] 1 | [2] 1 | [3] 1.01 | [4] 0.997 | [5] 1 | [6] 0.998 | [7] 0.927 | S. cerevisiae deletion strains, locus YHR087W, strain rtc3, hits give low values 0.998 | [8] 1.01 | [9] 0.992 | [10] 0.981 | S. cerevisiae deletion strains, locus YLR058C, strain SHM2 (second series), hits give low values 0.992 | S. cerevisiae deletion strains, locus YLR085C, strain ARP6, hits give low values 1.04 | [11] 0.954 | S. cerevisiae deletion strains, locus YML094W, strain GIM5, hits give low values 1.03 | S. cerevisiae deletion strains, locus YMR219W, strain ESC1, hits give low values 1 | [12] 0.987 | [13] 0.985 | [14] 0.999 | S. cerevisiae deletion strains, locus YNL298W, strain CLA4 (second series), hits give low values 1.02 | [15] 1.01 | S. cerevisiae deletion strains, locus YNR030W, strain Alg12, hits give low values 1.03 | [16] 0.996 | [17] 1.02 | S. cerevisiae deletion strains, locus YPR135W, strain CTF4, hits give low values 0.974
